Among the data in ChEMBL document CHEMBL4513216, “Probing the Open Global Health Chemical Diversity Library for Multistage-Active Starting Points for Next-Generation Antimalarials” (ACS Infect Dis, 2020) are INHIBITION values, retold here.

Hit rate of the full screen: of about 69,000 compounds, about 8,600 (12%) showed an effect of 50% or more. Only a selection was taken, and strong results are over-represented in it overall.

The experiment concerns Plasmodium berghei. Briefly: Screen against P. berghei liver stage (PbLuc), transformed with Luciferase, at 10uM. In kind it is functional, HepG2. As to conditions: tested at 10 uM.
Take `CCC1COCCN1C(=O)NCc1nccn1CC(C)C` (centres undefined): the INHIBITION was found to be 8.59%.

In the case of `CCOCCSc1nnc(Cc2ccccc2F)o1`, the INHIBITION worked out at -19%.

As for `CN(C)C(=O)NC[C@@H]1OC[C@H]2CN(Cc3cccc(F)c3)CC[C@H]21`, the INHIBITION is 69.6%.

Take `Cc1cc(Cl)cc(C)c1CNC1CCN(CC(=O)N(C)C)CC1`: the INHIBITION was found to be 56.1%.

For `Cc1cccc(CO[C@H]2CN(c3nnc(C)s3)[C@@H]3CCCO[C@H]23)n1`, the INHIBITION was found to be 22.2%.

As for `CNC(=O)c1cc(S(=O)(=O)C(C)C)cs1`, the INHIBITION is listed as 24.1%.

In the case of `O=C(c1cc(C2CC2)on1)N1C[C@H]2CC[C@](O)(c3ccccc3F)[C@H]2C1`, the INHIBITION was determined as 53.45%.

`CC(=O)N1CCN(c2cc(C3CN(C(C)=O)CCO3)nc(C)n2)CC1` (centres undefined): the INHIBITION is listed as 29.2%.

Regarding `CC(C)N1C(=O)C[C@H]2[C@@H]1CCN2C(=O)c1ccco1`, the INHIBITION came to 53.9%.

As to `CSc1ccc(CN2CCn3nc(CNC(C)=O)cc3C2)cc1`, the INHIBITION is recorded as -89.3%.

As to `COc1ccccc1OCC(=O)NCC(C)(O)c1ccccc1` (centres undefined), the INHIBITION amounted to 9.79%.

Consider `Cc1ncccc1NC(=O)[C@@H]1CC[C@@H]2[C@@H](CCN2Cc2cnn(C)c2)O1`, for which the INHIBITION was determined as 0.734%.

Regarding `CC(c1cccc(S(N)(=O)=O)c1)N(C)CCc1ccccc1` (centres undefined), the INHIBITION came out at 33.6%.

On to `Cc1cc(C)n(CCC(=O)N2CCCC(n3nc(C)nc3C)C2)n1` (centres undefined), for which the INHIBITION is listed as 30.2%.

In the case of `O=C(c1ccccc1)N1CC[C@H]2C[C@H](c3nnc(C4CC4)o3)O[C@@H]2C1`, the INHIBITION was found to be 38.5%.

For `COc1ccc2cc(NC(=O)CCNc3nc(C)cc(C)n3)cnc2c1`, the INHIBITION turned out to be 73%.

Regarding `CC(C)CCCC(C)NC(=O)c1ccc(OCC(N)=O)cc1` (centres undefined), the INHIBITION is 56.4%.

Turning to `COc1ccc(C(=O)Nc2cc(CC(C)C)nn2C)cc1`, the INHIBITION is 22.3%.

As for `CN(C)CCN1CCCC12CCN(Cc1nccn1C)CC2`, the INHIBITION came out at 70.2%.

As for `Cn1cc(C2CC(=O)NC23CCN(C(=O)C2CC=CC2)CC3)cn1` (centres undefined), the INHIBITION worked out at -61.6%.

In the case of `O=C1CN(C(=O)C2CN(c3cccc(F)c3)CCO2)CCN1` (centres undefined), the INHIBITION is listed as 13.35%.

Regarding `CCCC1COCCN1Cc1ccc(NC(C)=O)cc1` (centres undefined), the INHIBITION was -30%.

For `O=C(N[C@@H]1c2ccccc2C[C@@H]1O)C1CCN(Cc2ccco2)CC1`, the INHIBITION is on record as 48.4%.

`CCCn1ncc(C2CC(=O)NCc3nc4cc(C)ccn4c32)c1C` (centres undefined): the INHIBITION is 71.5%.

As to `CC(C)c1nnsc1CNC(=O)C1CCCN(C(=O)N(C)C)C1` (centres undefined), the INHIBITION came to 53.5%.

With `NCc1ccccc1Sc1ccc(O)cc1`, the INHIBITION was determined as 39.4%.

Regarding `CN1C(=O)COc2ccc(C(=O)Cn3cnc4ccsc4c3=O)cc21`, the INHIBITION was 47.9%.

Take `CCSCCNc1nc2c(s1)c(C)nn2C`: the INHIBITION is recorded as 25.8%.

For `Cc1cc(N2CCC(Cc3cnccn3)C2)ncn1` (centres undefined), the INHIBITION is 2.55%.

Consider `O=C(Cn1ccc2ccc(Cl)cc21)/N=c1\[nH]nc(C2CCCO2)s1` (centres undefined), for which the INHIBITION was found to be 39.7%.

In the case of `COCCN1CCCC(c2ccnc3c(C(N)=O)cnn23)C1` (centres undefined), the INHIBITION is given as 37.7%.

As for `Cc1cnn(CC2CCCN2Cc2ncc(-c3ccc(F)cc3)o2)c1` (centres undefined), the INHIBITION turned out to be 2.3%.

For the compound `COCCN1CCC(c2ncc(C(=O)N3CCOCC3)c(C)n2)CC1`, the INHIBITION is given as -2.09%.

Consider `COCc1ccccc1CNC(=O)CNc1ccccc1C(C)=O`, for which the INHIBITION turned out to be -1.79%.

For the compound `COc1cccc2c1CCCCN2C(=O)c1oc(C)nc1C`, the INHIBITION amounted to 53.7%.

Regarding `CCCc1nnsc1C(=O)NCC(O)c1cccs1` (centres undefined), the INHIBITION is listed as 19.9%.

Regarding `Cc1cc(O)cc(=O)n1CCCC(=O)Nc1n[nH]c2cccc(F)c12`, the INHIBITION was 5.03%.

As for `c1coc(CN2C[C@@H]3OCCN(CCN4CCCC4)[C@@H]3C2)c1`, the INHIBITION came to 36.4%.

With `Cn1cnc2c1CCN(CC(=O)NC1CCCCNC1=O)C2` (centres undefined), the INHIBITION turned out to be -7.72%.

For the compound `CC(C)(NC(=O)c1cnc(-c2ccccc2F)s1)C(N)=O`, the INHIBITION is -8.9%.

As to `CCOCC(=O)Nc1nccn1Cc1ccccc1Cl`, the INHIBITION stood at 22.8%.

With `Cc1ccc(NC2COC3(CCN(Cc4ccn(C)n4)CC3)C2)nn1` (centres undefined), the INHIBITION turned out to be -4.99%.

In the case of `CN1CCCC(CCC(=O)N2CCc3sc(C(=O)N(C)C)cc3C2)C1` (centres undefined), the INHIBITION was determined as 73.6%.

As for `COc1ccc(CCCN(C)C(=O)c2cc(C(C)=O)c[nH]2)cc1OC`, the INHIBITION is -46.6%.

In the case of `Clc1ccc2cccnc2c1CN1CCCC(Cn2cncn2)C1` (centres undefined), the INHIBITION is on record as 22.9%.

On to `Cn1cnnc1CCNC(=O)c1cnn(Cc2ccccc2)c1`, for which the INHIBITION is reported as 10.7%.

Turning to `CC(C)c1noc(C(C)N2CCN(Cc3cccc(C#N)c3)CC2)n1` (centres undefined), the INHIBITION is on record as -8.11%.

As to `c1ccc(COC2CCN(c3cncc(-n4cccn4)n3)CC2)cc1`, the INHIBITION is reported as 53.5%.

For `Cc1cnc(CNC(=O)[C@@]23CCO[C@@H]2CCN(c2ncccn2)C3)cn1`, the INHIBITION was 9.51%.

Consider `O=C(c1ccc[nH]1)N1Cc2nccn2CC(COc2cccnc2)C1` (centres undefined), for which the INHIBITION was 3.58%.

Take `CNC(=O)CCc1cc(C)nc(C2CCN(c3cnccn3)CC2)c1`: the INHIBITION is given as 34.65%.

In the case of `CNC(=O)Cn1c(-c2ccco2)nn(-c2ccccc2OC)c1=O`, the INHIBITION worked out at 59.5%.

For `Fc1ccc(-c2nnc(CN3CCCC3Cn3cccn3)o2)cc1` (centres undefined), the INHIBITION stood at 11.6%.

Consider `Cc1nc2c(N(C)Cc3ccnn3C)nc(N)nc2n1C`, for which the INHIBITION was 32.3%.

For the compound `CC(C)Cc1cc(C(=O)NC(C)C)[nH]n1`, the INHIBITION came to 50.8%.

With `O=C(NCCSC1CCCC1)c1cnccn1`, the INHIBITION is listed as 4.41%.

With `COc1ccc(S(=O)(=O)N2CCC(Cn3ccnc3)CC2)cc1`, the INHIBITION came to 8.46%.

For the compound `Cc1cc(CN(CCO)Cc2cc(Br)ccc2F)no1`, the INHIBITION was found to be 37.8%.

Consider `Cc1nc(C(=O)N2CCc3[nH]nc(Nc4ccccc4)c3C2)co1`, for which the INHIBITION turned out to be 10.9875%.

`Cc1ccccc1-n1cc(-c2ccnc(N3CCCC(CN)C3)n2)cn1` (centres undefined): the INHIBITION is reported as -29.6%.

For `CS(=O)(=O)CCNC(=O)Nc1ccc(Cl)cc1-n1cccc1`, the INHIBITION was 35.4%.

Turning to `COc1ccc(C2Nc3ccccc3N=C3CNC(=O)C32)cc1OC` (centres undefined), the INHIBITION is on record as 10.4%.

As for `Cc1cc2ccccc2n1CC(=O)N[C@@H](C)C(=O)O`, the INHIBITION is given as 4.93%.

For `CN(C)C(=O)CN1CC[C@]2(CN(CC3CC3)C[C@H]2c2ccccc2)C1=O`, the INHIBITION is on record as 26.5%.
